Test results taken from PubChem BioAssay (NCATS).
“And” between values parts separate entries of the source, which are not always exact repeats. Identical values can stand only once. Records with an inconclusive call do not appear. The source made the active and inactive calls. Unless noted, calls come from the whole dose curve; as a rule, active = well fitted curve in either direction with a large enough effect (not every such curve was filed as active); inconclusive = small, poorly fitted or top-dose-only effect, or another doubt; inactive = flat fitted curve, though single readings scatter.

Columns and labels:
[1] = molecular target: Lysosomal acid glucosylceramidase (Homo sapiens) (UniProt P04062); experiment: Glucocerebrosidase-p2 (AID 348; in the data active = potency below about 10 µM; note: potency is the fitted concentration of half-maximal effect); details: purified GBA, blue fluorogenic substrate, 40 min
Procedure, shortened: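 Normal human glucocerebrosidase (0.2 nM) with blue fluorogenic substrate (80 uM final) in citrate/phosphate pH 5.9 with 10mM sodium taurocholate, 0.01% tween-20; 40 min RT, NaOH/glycine stop; fluorescence Ex 365/Em 440; AC50 from a titration from 0.6 nM upwards.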

[2] = AP1 Signaling Pathway (AID 357); details: ME-180 AP-1-bla reporter, EGF-induced, beta-lactamase ratio, 5 h;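 note: ME-180 reporter cells stimulated with EGF at its EC50 level; % is set by controls: 0 for no effect and ±100 for the full control effect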
Procedure, shortened: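 In this screen, ME-180 cells in Opti-MEM with 0.5% dialyzed FBS received EC50 EGF and compound titrations for 5 h. AP-1 reporter beta-lactamase was detected via CCF4 ratio, giving AC50 for positive and negative modulators.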

[3] = molecular target: Cytochrome P450 1A2 (Homo sapiens) (UniProt P05177); experiment: p450-cyp1a2 (AID 410; calls by dose curve; note: potency is the fitted concentration of half-maximal effect); details: recombinant CYP1A2, luciferin-ME demethylation, luminescence; series mostly up to 57 µM
Procedure, shortened: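 20nM CYP1A2, 100uM Luciferin-ME (=Km), 100mM KPO4; cpd 10 min RT; +NADPH regen, 60 min RT; stop/detect 20 min; luminescence. Normalized to furafylline 57 uM = full inhibition.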

[4] = NFAT Signaling Pathway (AID 444); details: Jurkat NFAT-bla M1, carbachol, beta-lactamase ratio, 5 h; at 7.69 µM (top of the series) unless noted;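 note: carbachol stimulus at about its EC50 of 1 µM final; % is set by controls: 0 for no effect and ±100 for the full control effect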
Procedure, shortened: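 Jurkat cells carrying an NFAT-driven β-lactamase reporter and co-transfected muscarinic M1 receptor were treated with compound plus carbachol (1 uM final, an EC50 level) for 5 h at 37 °C. CCF4 loading followed for 1 h at RT; 460/530 nm ratio gave %activity.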

[5] = Stat Signaling Pathway (AID 446); details: ME-180 (cervical carcinoma) SIE beta-lactamase reporter, IL-6 stimulated, 5 h;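 note: ME-180 cervical cancer cells given 40 pM IL-6 alongside compound; SIE-controlled beta-lactamase reporter measured as 460/530 nm FRET emission ratio; % is set by controls: 0 for no effect and ±100 for the full control effect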
Procedure, shortened: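 Emission at 460 and 530 nm (excitation 405 nm) reports SIE-controlled beta-lactamase in ME-180 cells. Cells received compound with 40 pM IL-6 for 5 hrs at 37 C; data scaled between 300 pM IL-6 and 125 nM JAK-inhibitor controls.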

[6] = molecular target: Glucocorticoid receptor (Homo sapiens) (UniProt P04150); experiment: GR-GFP Redistribution (AID 450;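 active = compounds whose dose series gives a full or clear partial fitted curve of increased nuclear translocation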; note: potency is the fitted concentration of half-maximal effect); details: U2OS GR-GFP nuclear translocation, laser cytometry, 2 h
[7] = molecular target: Glucocorticoid receptor (Homo sapiens) (UniProt P04150); experiment: GR-EFC Redistribution (AID 451; calls by dose curve; note: potency is the fitted concentration of half-maximal effect); details: CHO-K1 GR-EFC translocation, beta-gal luminescence, 2 h
Procedure, shortened: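 CHO-K1 cells stably expressing nuclear-localized β-gal enzyme acceptor and GR fused C-terminally to the enzyme donor fragment; ligand-driven nuclear translocation restores β-gal by complementation. Compounds titrated up to 46 uM final, 2 h at 37 °C; luminescence read.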

[8] = molecular target: Mitogen-activated protein kinase 10 (Mus musculus) (UniProt Q61831); experiment: JNK3 AlphaScreen Assay (AID 530); details: JNK3 lysate, c-Jun phosphorylation; series mostly up to 57.1 µM;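 note: kinase came from lysate of stimulated human HepG2 cells; signal reports phosphorylation of biotinylated GST-cJun 1-79 at Ser73 with 10 µM ATP; % is set by controls: 0 for no effect and ±100 for the full control effect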
Procedure, shortened: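 Biotinylated GST-cJun(1-79) served as substrate for JNK3 in HepG2 lysates stimulated with IL-1beta and TNF-alpha. ATP was 10 uM final, pH 7.6. Ser73 phosphorylation was quantified by AlphaScreen (680 nm excitation).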

[9] = molecular target: Cytochrome P450 3A4 (Homo sapiens) (UniProt P08684); experiment: qHTS Assay for Inhibitors and Substrates of Cytochrome P450 3A4 (AID 884; active = well fitted curve in the direction sought with a large enough effect; an effect the other way counts as inactive or inconclusive; note: potency is the fitted concentration of half-maximal effect; nearly all actives have a fitted effect of over 50% in size); details: recombinant CYP3A4, Luciferin-PPXE luminescence; series mostly up to 57.1 µM
Procedure, shortened: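 Luminescent readout of luciferin produced by CYP3A4 (20 nM) dealkylation of Luciferin-PPXE, 25 uM (its KM). NADPH-driven reaction ran 60 min at RT after 10 min compound preincubation; data scaled to 57 uM ketoconazole as 100% inhibition.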

[10] = molecular target: Cytochrome P450 3A4 (Homo sapiens) (UniProt P08684); experiment: qHTS Assay for Activators of Cytochrome P450 3A4 (AID 885; active = well fitted curve in the direction sought with a large enough effect; an effect the other way counts as inactive or inconclusive; note: nearly all actives have a fitted effect of over 65% in size); details: recombinant CYP3A4, Luciferin-PPXE luminescence, 60 min; series mostly up to 57.1 µM
Procedure, shortened: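 Activators are scored by enhanced luminescence from CYP3A4 conversion of luciferin-PPXE (25uM, equal to KM) to luciferin, after 60 min at RT with an NADPH-regenerating system.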

[11] = Confirmation and Secondary Assay for Modulators of Hemoglobin Beta Chain Splicing at IVS2 654 locus (AID 910; active = well fitted curve in the direction sought with a large enough effect; an effect the other way counts as inactive or inconclusive; note: % of control where 0% means no effect); details: HeLa EGFP-654 splicing reporter, GFP fluorescence, 48 h; series mostly up to 38.3 µM
Procedure, shortened: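 HeLa cells stably carrying EGFP interrupted by mutant beta-globin IVS2-654 intron (CMV-driven) were treated with compound for 2 days at 37C; corrected splicing was scored as total peak GFP intensity per well (488 nm excitation, 500-520 nm emission).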

[12] = Confirmation and Secondary Assay for Modulators of Hemoglobin Beta Chain Splicing at IVS2 705 locus (AID 930; active = well fitted curve in the direction sought with a large enough effect; an effect the other way counts as inactive or inconclusive;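 note: HeLa cells stably expressing the EGFP-705 splicing reporter; GFP fluorescence per well restored by corrected splicing of the IVS2-705 intron in EGFP; % of control where 0% means no effect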); details: HeLa EGFP-705 splicing reporter, GFP fluorescence, 48 h; series mostly up to 38.3 µM
Procedure, shortened: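 HeLa cells stably carrying EGFP interrupted by mutant beta-globin intron 2 (IVS2-705) treated 2 days at 37C with compound; 500 nM antisense PNA as control. Correct splicing read as total peak GFP intensity per well by laser-scanning cytometry.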

[13] = qHTS Assay for Lipid Storage Modulators (AID 1519; calls by dose curve); details: Drosophila S3 cells, BODIPY lipid droplet/cell ratio, laser cytometry, cells loaded with oleic acid
Procedure, shortened: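 Cells seeded at 5,000 per well were treated with compounds over a concentration series and loaded with oleic acid (400 uM, as added). Lipid droplet fluorescence (488 nm excitation, 500-530 nm channel) was read by laser-scanning cytometry and normalized to 20 uM Triacsin C.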

[14] = molecular target: Cytochrome P450 2D6 (Homo sapiens) (UniProt P10635); experiment: qHTS Assay for Inhibitors and Substrates of Cytochrome P450 2D6 (AID 891; active = well fitted curve in the direction sought with a large enough effect; an effect the other way counts as inactive or inconclusive; note: potency is the fitted concentration of half-maximal effect; nearly all actives have a fitted effect of over 60% in size); details: recombinant CYP2D6, luciferin-ME EGE luminescence; series mostly up to 57.1 µM
Procedure, shortened: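 Luminescent read-out of luciferin formed by 5 nM human CYP2D6 demethylating 30 uM Luciferin-ME EGE (Km level) over 60 min at room temperature after NADPH regeneration addition. Data normalized to full inhibition by 1.43 uM quinidine.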

[15] = molecular target: 3',5'-cyclic-AMP phosphodiesterase 4B (Homo sapiens) (UniProt Q07343); experiment: qHTS Assay for Inhibitors of PDE-IV (AID 607; active = well fitted activation curve with a large enough effect in the main read-out, with a control signal flat, not every such curve was filed as active; note: % of control where 0% means no effect); details: HEK293 ACTOne CNG channel cells, membrane potential fluorescence; series mostly up to 22.9 µM
Procedure, shortened: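 The readout is membrane depolarisation from a cAMP-sensing CNG channel, detected with a potential dye at ex 535/em 590. Cells were HEK293-derived (endogenous PDE-IV) at 1000 cells/well, titrated up to 22.9 uM final.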

[16] = molecular target: Ubiquitin carboxyl-terminal hydrolase 1 (Homo sapiens) (UniProt O94782); experiment: Inhibitors of USP1/UAF1: Pilot qHTS (AID 504865; active = well fitted curve in the direction sought with a large enough effect; an effect the other way counts as inactive or inconclusive;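 note: rhodamine fluorescence freed from ubiquitin-rhodamine substrate followed over time; top concentration of the series differs between compounds; % is set by controls: 0 for no effect and ±100 for the full control effect; nearly all actives have a fitted effect of over 35% in size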); details: purified USP1/UAF1, Ub-rhodamine cleavage fluorescence; series mostly up to 54.9 µM
Procedure, shortened: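 Kinetic fluorescence assay: 1nM USP1/UAF1, 15 min compound preincubation, then 150nM Ub-Rho; 480/540 nm.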

[17] = qHTS profiling for inhibitors of Plasmodium falciparum proliferation (AID 504749; active = well fitted curve in the direction sought with a large enough effect; an effect the other way counts as inactive or inconclusive;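 note: 0% = DMSO vehicle and full inhibition = artemisinin control; nearly all actives have a fitted effect of over 60% in size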); details: P. falciparum in erythrocytes, SYBR Green DNA, 72 h, at 28.7 µM (top of the series)
Procedure, shortened: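 Fluorescence of SYBR Green-bound parasite DNA, read at 485/535 nm, served as the growth measure. Infected erythrocytes were cultured with compound 72 h; artemisinin (0.29 uM) and DMSO wells defined the normalization range.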

[18] = molecular target: Cytochrome P450 2C19 (Homo sapiens) (UniProt P33261); experiment: qHTS Assay for Inhibitors and Substrates of Cytochrome P450 2C19 (AID 899; active = well fitted curve in the direction sought with a large enough effect; an effect the other way counts as inactive or inconclusive; note: potency is the fitted concentration of half-maximal effect; nearly all actives have a fitted effect of over 60% in size); details: recombinant CYP2C19, luciferin-H EGE luminescence; series mostly up to 57.1 µM
Procedure, shortened: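 Human CYP2C19 (5nM) with Luciferin-H EGE at 10uM (its KM) in 50mM KPO4 was preincubated with compound for 10 min at 37C. NADPH regeneration started a 60 min 37C reaction. Luciferin was read by luminescence, normalized to 57uM ketoconazole.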

[19] = at 7.69 µM (top of the series) unless noted
[20] = measured here: cell count channel max response
[21] = measured here: lipid channel max response

Sequence of Cytochrome P450 1A2 (Homo sapiens) (P05177 whole entry, looked up): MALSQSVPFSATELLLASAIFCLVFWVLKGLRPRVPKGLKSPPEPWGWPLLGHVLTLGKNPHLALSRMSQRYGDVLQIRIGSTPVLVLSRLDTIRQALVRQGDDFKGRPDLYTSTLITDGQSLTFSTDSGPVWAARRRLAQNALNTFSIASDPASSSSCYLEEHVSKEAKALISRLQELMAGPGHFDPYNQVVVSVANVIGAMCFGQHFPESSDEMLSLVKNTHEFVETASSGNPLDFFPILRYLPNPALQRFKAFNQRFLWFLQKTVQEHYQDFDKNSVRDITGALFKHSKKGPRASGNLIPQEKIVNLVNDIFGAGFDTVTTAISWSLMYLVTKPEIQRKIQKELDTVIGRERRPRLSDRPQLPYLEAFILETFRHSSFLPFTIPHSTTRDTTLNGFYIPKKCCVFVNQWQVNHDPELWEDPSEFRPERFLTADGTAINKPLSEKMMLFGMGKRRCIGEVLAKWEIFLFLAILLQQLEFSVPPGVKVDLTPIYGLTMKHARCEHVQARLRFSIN
Sequence of Lysosomal acid glucosylceramidase (Homo sapiens) (P04062 whole entry, looked up): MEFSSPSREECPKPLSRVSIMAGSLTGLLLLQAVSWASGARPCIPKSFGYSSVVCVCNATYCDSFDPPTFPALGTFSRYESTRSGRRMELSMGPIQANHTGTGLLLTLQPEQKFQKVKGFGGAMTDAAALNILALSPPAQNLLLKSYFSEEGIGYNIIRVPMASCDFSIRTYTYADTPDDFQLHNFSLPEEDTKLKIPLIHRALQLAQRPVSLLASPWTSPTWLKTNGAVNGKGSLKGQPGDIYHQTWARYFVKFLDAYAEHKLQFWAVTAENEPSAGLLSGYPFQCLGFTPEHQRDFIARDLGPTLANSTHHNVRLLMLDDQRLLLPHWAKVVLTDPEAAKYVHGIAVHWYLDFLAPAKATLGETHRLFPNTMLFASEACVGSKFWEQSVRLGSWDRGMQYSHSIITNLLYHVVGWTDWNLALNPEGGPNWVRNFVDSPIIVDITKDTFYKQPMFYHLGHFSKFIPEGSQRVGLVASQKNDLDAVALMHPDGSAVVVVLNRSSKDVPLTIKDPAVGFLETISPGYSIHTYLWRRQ
Sequence of Glucocorticoid receptor (Homo sapiens) (P04150 whole entry, looked up, the tested form may be a part): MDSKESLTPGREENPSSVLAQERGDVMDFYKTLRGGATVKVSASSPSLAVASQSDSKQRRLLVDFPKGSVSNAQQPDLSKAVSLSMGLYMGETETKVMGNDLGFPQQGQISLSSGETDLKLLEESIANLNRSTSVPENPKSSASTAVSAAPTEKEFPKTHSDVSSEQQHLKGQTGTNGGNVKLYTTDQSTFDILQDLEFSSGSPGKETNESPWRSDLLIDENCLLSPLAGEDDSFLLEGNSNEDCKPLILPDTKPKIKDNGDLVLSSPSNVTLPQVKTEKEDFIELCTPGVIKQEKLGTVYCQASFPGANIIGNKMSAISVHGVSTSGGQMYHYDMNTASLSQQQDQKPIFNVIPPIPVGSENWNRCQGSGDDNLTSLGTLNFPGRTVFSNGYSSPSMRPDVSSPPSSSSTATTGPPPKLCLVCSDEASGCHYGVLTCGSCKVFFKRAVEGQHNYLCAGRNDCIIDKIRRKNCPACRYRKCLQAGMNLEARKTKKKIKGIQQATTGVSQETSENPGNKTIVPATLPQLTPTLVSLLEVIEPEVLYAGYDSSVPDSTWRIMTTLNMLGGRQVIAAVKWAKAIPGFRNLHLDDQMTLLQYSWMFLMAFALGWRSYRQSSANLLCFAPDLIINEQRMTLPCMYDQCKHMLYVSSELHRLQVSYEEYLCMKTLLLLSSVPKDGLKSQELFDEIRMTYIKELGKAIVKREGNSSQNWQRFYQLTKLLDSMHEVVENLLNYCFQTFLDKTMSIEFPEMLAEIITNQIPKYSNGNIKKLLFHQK
Sequence of Cytochrome P450 3A4 (Homo sapiens) (P08684 whole entry, looked up): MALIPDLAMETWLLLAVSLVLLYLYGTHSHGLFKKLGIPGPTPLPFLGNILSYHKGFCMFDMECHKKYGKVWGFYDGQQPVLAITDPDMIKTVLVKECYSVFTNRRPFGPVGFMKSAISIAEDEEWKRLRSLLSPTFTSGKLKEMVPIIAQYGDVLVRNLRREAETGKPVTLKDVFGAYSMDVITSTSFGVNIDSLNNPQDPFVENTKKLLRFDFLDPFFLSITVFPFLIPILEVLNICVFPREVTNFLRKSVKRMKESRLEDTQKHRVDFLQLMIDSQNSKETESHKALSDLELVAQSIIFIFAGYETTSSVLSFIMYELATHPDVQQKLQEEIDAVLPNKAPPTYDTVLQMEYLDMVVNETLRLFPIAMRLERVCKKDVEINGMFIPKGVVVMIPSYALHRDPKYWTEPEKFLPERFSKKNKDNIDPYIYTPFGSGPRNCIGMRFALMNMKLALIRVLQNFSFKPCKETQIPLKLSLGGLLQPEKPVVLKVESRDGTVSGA
Sequence of 3',5'-cyclic-AMP phosphodiesterase 4B (Homo sapiens) (Q07343 whole entry, looked up): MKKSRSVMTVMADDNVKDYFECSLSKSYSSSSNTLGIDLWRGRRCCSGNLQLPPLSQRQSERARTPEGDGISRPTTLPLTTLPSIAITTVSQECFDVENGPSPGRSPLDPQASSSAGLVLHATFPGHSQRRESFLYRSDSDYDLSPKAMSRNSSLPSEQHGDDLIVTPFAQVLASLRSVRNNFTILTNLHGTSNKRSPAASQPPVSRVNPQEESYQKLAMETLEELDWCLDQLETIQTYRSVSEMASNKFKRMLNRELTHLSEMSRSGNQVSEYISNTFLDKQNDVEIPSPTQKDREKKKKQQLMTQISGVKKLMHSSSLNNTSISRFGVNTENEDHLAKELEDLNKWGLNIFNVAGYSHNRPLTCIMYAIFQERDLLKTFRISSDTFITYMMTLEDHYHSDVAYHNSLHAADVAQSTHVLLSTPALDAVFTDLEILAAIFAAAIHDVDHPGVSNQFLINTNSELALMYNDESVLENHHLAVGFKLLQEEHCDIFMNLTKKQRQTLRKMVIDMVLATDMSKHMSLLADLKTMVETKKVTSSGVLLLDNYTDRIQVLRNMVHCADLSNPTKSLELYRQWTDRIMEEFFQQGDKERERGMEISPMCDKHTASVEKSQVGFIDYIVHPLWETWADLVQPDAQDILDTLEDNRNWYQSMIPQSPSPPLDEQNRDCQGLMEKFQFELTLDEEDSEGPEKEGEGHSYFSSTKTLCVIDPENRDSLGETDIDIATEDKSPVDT
Sequence of Ubiquitin carboxyl-terminal hydrolase 1 (Homo sapiens) (O94782 whole entry, looked up): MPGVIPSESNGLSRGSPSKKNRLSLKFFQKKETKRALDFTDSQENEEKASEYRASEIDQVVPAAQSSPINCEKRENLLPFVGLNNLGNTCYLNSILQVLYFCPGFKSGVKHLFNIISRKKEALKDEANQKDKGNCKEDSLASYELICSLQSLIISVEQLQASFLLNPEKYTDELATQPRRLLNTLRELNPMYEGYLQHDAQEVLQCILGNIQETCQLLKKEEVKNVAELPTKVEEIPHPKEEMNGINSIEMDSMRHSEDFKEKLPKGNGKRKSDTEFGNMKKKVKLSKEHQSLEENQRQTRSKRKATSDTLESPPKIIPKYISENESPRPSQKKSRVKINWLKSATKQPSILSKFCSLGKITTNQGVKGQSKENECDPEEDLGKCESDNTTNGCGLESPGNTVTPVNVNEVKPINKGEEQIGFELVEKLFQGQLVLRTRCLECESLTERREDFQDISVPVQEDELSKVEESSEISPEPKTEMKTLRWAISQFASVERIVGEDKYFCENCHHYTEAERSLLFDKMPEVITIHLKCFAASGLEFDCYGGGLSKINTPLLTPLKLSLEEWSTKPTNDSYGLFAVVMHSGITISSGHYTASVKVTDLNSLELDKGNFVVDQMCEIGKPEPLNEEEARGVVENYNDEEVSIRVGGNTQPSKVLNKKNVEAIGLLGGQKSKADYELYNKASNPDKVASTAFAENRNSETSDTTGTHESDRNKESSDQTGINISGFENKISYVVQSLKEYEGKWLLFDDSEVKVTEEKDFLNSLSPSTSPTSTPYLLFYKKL
Sequence of Cytochrome P450 2D6 (Homo sapiens) (P10635 whole entry, looked up): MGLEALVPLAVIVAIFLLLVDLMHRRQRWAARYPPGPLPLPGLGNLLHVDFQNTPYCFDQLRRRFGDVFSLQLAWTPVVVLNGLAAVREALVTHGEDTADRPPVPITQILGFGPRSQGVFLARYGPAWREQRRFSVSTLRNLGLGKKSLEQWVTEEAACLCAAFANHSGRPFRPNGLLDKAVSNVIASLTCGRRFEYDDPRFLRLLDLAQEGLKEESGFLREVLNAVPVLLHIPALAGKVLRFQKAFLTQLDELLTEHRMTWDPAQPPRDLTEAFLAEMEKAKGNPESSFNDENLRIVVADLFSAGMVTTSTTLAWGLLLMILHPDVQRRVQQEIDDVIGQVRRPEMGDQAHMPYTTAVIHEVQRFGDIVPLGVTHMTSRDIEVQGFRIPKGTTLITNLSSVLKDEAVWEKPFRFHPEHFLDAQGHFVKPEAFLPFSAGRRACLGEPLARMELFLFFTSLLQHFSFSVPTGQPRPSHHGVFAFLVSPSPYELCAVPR
Sequence of Cytochrome P450 2C19 (Homo sapiens) (P33261 whole entry, looked up): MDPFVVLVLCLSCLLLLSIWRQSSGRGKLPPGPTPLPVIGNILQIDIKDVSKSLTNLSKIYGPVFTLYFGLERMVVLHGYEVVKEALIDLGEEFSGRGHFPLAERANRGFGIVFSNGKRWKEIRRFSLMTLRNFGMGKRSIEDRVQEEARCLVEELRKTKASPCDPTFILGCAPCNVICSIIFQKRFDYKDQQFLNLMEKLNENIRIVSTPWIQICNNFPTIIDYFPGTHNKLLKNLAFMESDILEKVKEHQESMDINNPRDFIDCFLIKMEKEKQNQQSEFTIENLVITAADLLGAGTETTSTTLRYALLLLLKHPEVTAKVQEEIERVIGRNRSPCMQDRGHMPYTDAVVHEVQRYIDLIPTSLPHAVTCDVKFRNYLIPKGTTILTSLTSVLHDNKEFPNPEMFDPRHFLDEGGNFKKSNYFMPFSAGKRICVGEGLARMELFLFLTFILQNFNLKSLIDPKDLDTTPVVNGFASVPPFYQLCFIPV

COCCNc1nc(-c2cccc(OC)c2)nc2ccccc12
Potency [1]: > 11.4 µM (inactive) | activity change, negative = inhibition [2, 19]: -3.79% (inactive) | Potency [3]: 0.2 µM (active) | activity change, negative = inhibition [4]: 0.846% (inactive) | activity, negative = inhibition [5, 19]: -13.7% (inactive) | Potency [6]: > 46 µM (inactive) | Potency [7]: > 46 µM (inactive) | Potency [8]: inactive | Potency [9]: 5.01 µM (active) | Potency [10]: inactive | Potency [11]: inactive | outcome [12]: inactive | activity change, negative = inhibition ([13]; at 57.5 µM (top of the series)): -5.01% (inactive) | max response [13, 20]: 5.13% | max response [13, 21]: -0.48%

CN(C)Cc1ccccc1-c1ccc2ncnc(NCc3ccccc3)c2c1
Potency [1]: > 11.4 µM (inactive) | activity change, negative = inhibition [2, 19]: -7.49% (inactive) | Potency [3]: 15.8 µM (active) | activity change, negative = inhibition [4]: -27% (inactive) | activity, negative = inhibition [5, 19]: 11.3% (inactive) | Potency [6]: > 46 µM (inactive) | Potency [7]: > 46 µM (inactive) | Potency [8]: inactive | Potency [10]: inactive | Potency [14]: 7.94 µM (active) | Potency [11]: inactive | outcome [12]: inactive | activity change, negative = inhibition ([13]; at 57.5 µM (top of the series)): 5.57% (inactive) | max response [13, 20]: 19.6% | max response [13, 21]: 25.6%

N#CCCn1c(=O)cnc2cnc(N3CCNCC3)nc21
Potency [1]: > 11.4 µM (inactive) | activity change, negative = inhibition [2, 19]: -10.6% (inactive) | Potency [3]: 12.6 µM (active) | activity change, negative = inhibition [4]: 3.67% (inactive) | activity, negative = inhibition [5, 19]: -12.7% (inactive) | Potency [6]: > 9.22 µM (inactive) | Potency [7]: > 46 µM (inactive) | Potency [8]: inactive | Potency [15]: inactive | activity change, negative = inhibition ([13]; at 57.5 µM (top of the series)): 4.17% (inactive) | max response [13, 20]: 14.3% | max response [13, 21]: 19.4%

CN1[C@@H]2CC[C@H]1CC(OC(=O)[C@@H](O)c1ccccc1)C2 (stereo partly specified)
Potency [1]: > 11.4 µM (inactive) | activity change, negative = inhibition ([2]; at 7.69 µM (top of the series)): 9.45% (inactive) | activity change, negative = inhibition ([2]; at 17.2 µM (top of the series)): -8.08% (inactive) | activity change, negative = inhibition ([2]; at 38 µM (top of the series)): -8.54% (inactive) | activity, negative = inhibition ([5]; at 7.69 µM (top of the series)): -3.56% (inactive) | activity, negative = inhibition ([5]; at 17.2 µM (top of the series)): 8.85% (inactive) | Potency [8]: inactive | Potency [15]: inactive | activity change, negative = inhibition ([13]; at 25.7 µM (top of the series)): 2.61% (inactive) | max response [13, 20]: 4.94% | max response [13, 21]: 8.69% | Potency [16]: inactive | activity, negative = inhibition ([17]; parasite line A): -3.65% (inactive) and -0.465% (inactive) | activity, negative = inhibition ([17]; parasite line B): 7.89% (inactive) and -12.1% (inactive)

N#Cc1cccc(-c2nc(Nc3ccncc3)c3ccccc3n2)c1
Potency [1]: 2.09 µM (active) | activity change, negative = inhibition [2, 19]: -0.676% (inactive) | Potency [3]: 0.631 µM (active) | activity change, negative = inhibition [4]: -19.2% (inactive) | activity, negative = inhibition [5, 19]: 8.07% (inactive) | Potency [6]: > 46 µM (inactive) | Potency [7]: > 46 µM (inactive) | Potency [8]: inactive | Potency [15]: inactive | Potency [10]: inactive | Potency [11]: inactive | outcome [12]: inactive | activity change, negative = inhibition ([13]; at 57.5 µM (top of the series)): 5.79% (inactive) | max response [13, 20]: 4.98% | max response [13, 21]: 11.4%

COc1ccccc1-c1cncnc1NCc1cccc(C)c1
Potency [1]: > 11.4 µM (inactive) | activity change, negative = inhibition [2, 19]: -3.97% (inactive) | Potency [3]: 5.01 µM (active) | activity change, negative = inhibition [4]: -21.2% (inactive) | activity, negative = inhibition [5, 19]: -6.93% (inactive) | Potency [6]: > 46 µM (inactive) | Potency [7]: > 46 µM (inactive) | Potency [8]: inactive | Potency [10]: inactive | Potency [18]: 0.398 µM (active) | Potency [11]: inactive | outcome [12]: inactive | activity change, negative = inhibition ([13]; at 57.5 µM (top of the series)): 10.8% (inactive) | max response [13, 20]: 7.88% | max response [13, 21]: 19.2%
